In PubChem BioAssay (NCI):
The panel holds about 79,000 compounds, 15% with a hit somewhere; the sample as a whole holds those more often. Rule as the data show it: active = growth inhibition above about 70%; inactive = the rest.

How the values were obtained:
[1] = NCI Yeast Anticancer Drug Screen. Data for the rad50 strain (AID 155);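 also: 0% = growth of vehicle-only cultures of the same strain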; conditions: S. cerevisiae rad50 strain growth inhibition; at 50.0 µM; hits give high values
Procedure, shortened: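 Cells are treated with compound, grown, and their growth is then scored against vehicle-only cultures of the same repair-deficient yeast strain.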

[2] = NCI Yeast Anticancer Drug Screen. Data for the mec2-1 strain (AID 157); conditions: S. cerevisiae mec2-1 strain, at 50.0 µM, hits give high values
Procedure, shortened: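 Compounds were applied to mec2-1 yeast cells. Their growth was then compared with that of vehicle-treated cultures to give growth inhibition.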

[3] = NCI Yeast Anticancer Drug Screen. Data for the mlh1 rad18 strain (AID 175); conditions: S. cerevisiae mlh1 rad18 strain growth inhibition; at 50.0 µM; hits give high values
Procedure, shortened: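 A repair-deficient yeast strain is exposed to test compound, and growth is scored relative to vehicle-treated controls.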

Measured: growth inhibition

O=C(N/N=C/c1ccc2c(c1)CCC2)c1cc2ccccc2cc1O
inactive: [1] 2.55% | [2] -8.15% | [3] 7.2%

CCOc1ccc(NC(=O)C2CCC(C)(C(=O)O)C2(C)C)cc1 (stereo not drawn)
inactive: [1] -3.45% | [2] 0.35% | [3] -0.8%

CCn1c(C)[n+](CC)c2ccc(C(F)(F)F)cc21
inactive: [1] -6.4% | [2] -10.7% | [3] 14.9%

NC(=O)C(=O)N/N=C/c1ccc2c(c1)CCC2
inactive: [1] -2.45% | [2] -10.9% | [3] 8.3%

Nc1nc(N)nc(-c2ccccc2Cl)n1
inactive: [1] 3.65% | [2] -10.8% | [3] 32.2%

O=C(O)C1=C(C2CCCCC2)C(=O)c2ccccc21
inactive: [1] 7.75% | [2] -15.8% | [3] 20.9%

O=C1c2ccccc2C(=O)c2c1cccc2N1C(=O)C=CC1=O
inactive: [1] 51.2% | [2] 37.9% | [3] 63.7%

COc1cc(/C=C2/SC(=S)NC2=O)cc(OC)c1OC
inactive: [1] 16.8% | [2] -1.4% | [3] 19.4%

COc1ccc(/C=N/N2C(=O)c3ccccc3C2=O)cc1OC
inactive: [1] 21% | [2] 1.2% | [3] 6.3%

CC(C)CC(Br)C(=O)NC(CC(C)C)C(=O)O (stereo not drawn)
inactive: [1] -26.2% | [2] -27.9% | [3] -23.2%

NC(=S)N/N=C/c1cc([N+](=O)[O-])ccc1Cl
inactive: [1] 10.8% | [2] -9.75% | [3] 10.2%
